# Reference: PubChem BioAssay (NCI)
# The panel holds about 83,000 compounds, 20% with a hit somewhere; the sample as a whole holds those more often.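 Negative percent growth values reflect cell death: -40 means 40% of the cells present at the start died, and -100 means all died.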 A number with no mark means an inactive call. The source made the active and inactive calls. How the source made its calls: active means growth percent below 10; inactive means the rest.
# How the values were obtained:
# Test in all cases: NCI-60 one-dose screen, 48 h (100 = growth as untreated, 0 = no growth, -100 = all killed)
# Conditions in all cases: 10 µM unless noted
# [1] = tested on: DU-145 prostate
# [2] = tested on: K-562 leukemia
# [3] = tested on: MALME-3M melanoma
# [4] = tested on: MDA-MB-231 breast
# [5] = tested on: RXF 393 renal
# [6] = tested on: SF-268 CNS
# [7] = tested on: SF-295 CNS
# [8] = tested on: SF-539 CNS
# [9] = tested on: UACC-257 melanoma
# [10] = tested on: M14 melanoma
# [11] = tested on: HCT-15 colon
# [12] = tested on: HT29 colon
# [13] = tested on: SNB-75 CNS
# [14] = tested on: SNB-19 CNS
# [15] = tested on: U251 CNS
# [16] = tested on: PC-3 prostate
# [17] = tested on: SK-MEL-5 melanoma
# [18] = tested on: UACC-62 melanoma
# [19] = tested on: LOX IMVI melanoma
# [20] = tested on: SK-MEL-28 melanoma
SMILES,growth [1],growth [2],growth [3],growth [4],growth [5],growth [6],growth [7],growth [8],growth [9],growth [10],growth [11],growth [12],growth [13],growth [14],growth [15],growth [16],growth [17],growth [18],growth [19],growth [20]
CN(C)CC(=O)Nc1nc(-c2cccc(NS(=O)(=O)c3cccc4c(N(C)C)cccc34)c2)cs1,103%,65.1%,85.2%,83.8%,88.5%,96.4%,70.4%,93.3%,86%,100%,75.8%,94.3%,95.6%,88.8%,83.4%,72%,63.4%,72.5%,95.3%,104%
O=[N+]([O-])c1ccc(NC(=S)NNC(=S)Nc2ccc(F)cc2)cc1,105%,49.8%,90.1%,92.4%,104%,95.1%,82.3%,94.9%,97.8%,92.1%,61.7%,98%,103%,94.4%,90.5%,76.5%,89.9%,58.8%,72.3%,98.4%
CN1CCN(Cc2ccc(NC(=O)c3cncc(C#Cc4cnc5ccc(O[C@@H]6CCOC6)nn45)c3)cc2C(F)(F)F)CC1,-91.1% (active),-12.6% (active),-89.6% (active),-73.2% (active),-79.1% (active),-68.3% (active),-88.5% (active),-89% (active),-74.6% (active),-86.3% (active),-40.4% (active),-54.6% (active),-98.4% (active),-48.9% (active),-72.9% (active),-40.4% (active),-97.4% (active),-76.3% (active),-96.9% (active),-82.4% (active)
C#CCOc1cccc(-c2nc(N)nc(Nc3ccccc3SSc3ccccc3Nc3nc(N)nc(-c4cccc(OCC#C)c4)n3)n2)c1,55.2%,43.5%,96.8%,48.1%,81.8%,-11.5% (active),-69.8% (active),59.2%,108%,66.6%,28.6%,96.9%,27.7%,-9.77% (active),-48.9% (active),7.33% (active),57.3%,63.9%,-52.8% (active),88.9%
CCCCCCCCCCCC(=O)NC(C)(C)C(=O)N1CCCC1C(=O)NC(C)(C)C(=O)NC(C)(C)C(=O)N1CCCC1C(=O)NC(C)(C)C(=O)NC(C)(C)C(=O)N1CCCC1C(=O)NC(C)C(=O)NCCC(=O)NC(C)C(=O)NC(C)(C)C(=O)NC(C)(C)C(=O)NC(C)(C)C(=O)NCCC(=O)NC(C)(C)C(=O)NC(C)(C)C(=O)NC(C)(C)C(=O)NC(C)C(=O)NCCC(=O)O (stereo not given),-99.4% (active),-65.4% (active),-89.4% (active),-87.5% (active),-94.5% (active),-60.6% (active),-97.1% (active),-92% (active),-91.8% (active),-97.3% (active),-96.5% (active),-86.6% (active),-89.7% (active),-97.4% (active),-94.7% (active),-93% (active),-98.5% (active),-90.9% (active),-92.4% (active),-93.8% (active)
Clc1ccc(CSc2nnc(-c3ccc(Cl)cc3)n2-c2ccccc2)cc1,95.8%,91.3%,86.3%,77.7%,57.1%,70.2%,78.4%,65.1%,87.6%,85.4%,93.3%,84%,-0.642% (active),62%,81.2%,71%,94.3%,85.8%,88.6%,98.8%
O=C(/C=C/c1ccccc1Cl)Nc1ncc(Cc2cc(Cl)ccc2Cl)s1,30.7%,12.9%,39.7%,49.4%,17.2%,43.9%,14.7%,1.2% (active),61.5%,18.2%,21.7%,-18% (active),1.14% (active),21%,16.6%,39.8%,25.7%,23.2%,35%,55.4%
NC(=O)n1c(=O)n(-c2cccc(C(F)(F)F)c2)c(=O)c2cc(-c3ccc(F)cc3F)ccc21,23.3%,5.61% (active),-18.8% (active),-24% (active),-2.52% (active),16.6%,-10.1% (active),15.5%,-13.5% (active),11.1%,10.1%,74.8%,-18.3% (active),11%,6.64% (active),-11.8% (active),-59.7% (active),-6.78% (active),-28.3% (active),26.1%
COc1ccc(C2C(C#N)=C(/N=C/c3ccc(Cl)cc3)Oc3c2sc2c(C)cccc32)cc1 (stereo not given),26.1%,9.73% (active),50.2%,33.9%,-5.77% (active),52.9%,8.79% (active),1.34% (active),70.9%,0.955% (active),18.8%,1.39% (active),29.2%,27.9%,14.1%,19.2%,27.8%,23%,41.6%,61.8%
C#CCn1cc(/C=N/Nc2nc(-c3ccc(Br)cc3)cs2)c2ccccc21,114%,110%,100%,95.8%,105%,108%,97.6%,93%,105%,93.9%,95.3%,104%,95.4%,96.6%,101%,91.7%,98.7%,91.5%,94.4%,103%
COc1ccc(/C(=N\N=C(N)N)c2ccc(Cl)cc2)cc1OC,90.3%,49.6%,90%,71%,54.3%,59.9%,71.8%,83%,90.2%,65.5%,77.3%,54.9%,46.2%,72.9%,72.4%,44%,93%,80.2%,58.3%,96.5%
Cc1ccc(NC2=C(Cl)C(=O)c3nc(C)ccc3C2=O)c(C)c1,-1.93% (active),2.95% (active),13.9%,11.9%,31.1%,24.8%,-29.9% (active),-61.9% (active),-80.6% (active),-58.3% (active),-57.7% (active),80.5%,87.9%,30.5%,22.6%,22.6%,-50.2% (active),18.5%,-29.2% (active),30.9%
N#Cc1c(-c2cccs2)c(C#N)c(=O)n(Cc2nc3ccccc3[nH]2)c1N,111%,101%,107%,82.4%,94.4%,104%,107%,97.7%,110%,98.4%,98.2%,-93% (active),78.7%,101%,94.2%,97.4%,95.1%,90.5%,100%,110%
O=C(/C=C/c1csc(Br)n1)NO,25%,9.85% (active),1% (active),34.1%,-15.9% (active),57.6%,7.79% (active),35.4%,22.3%,27.1%,49%,11.3%,9.37% (active),38.5%,31.4%,44.3%,-33.1% (active),-2.56% (active),-13.8% (active),33.4%
CCCc1cc2cc(-n3nc(CC)c4c3CC(C)(C)CC4=O)cc(NC3CCC(O)CC3)c2c(=O)[nH]1 (stereo not given),40.2%,10.9%,8.74% (active),7.65% (active),-15.8% (active),49.3%,28.5%,4.55% (active),29.1%,27.2%,17%,7.9% (active),-6.85% (active),30.6%,27.8%,32.8%,14.1%,26.6%,23.7%,40.8%
